In PubChem BioAssay (NCI):
The panel holds about 83,000 compounds, 20% with a hit somewhere; the sample as a whole holds those more often.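 48-hour exposure, single concentration, 96-well plates; percent growth endpoint where 0 means no net growth. Active: below 10.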 A number with no mark means an inactive call. Calls of active or inactive are those of the source.

These compounds were tested on SK-OV-3 ovarian (assay: NCI-60 one-dose screen, 48 h (100 = growth as untreated, 0 = no growth, -100 = all killed)). Conditions: 10 µM unless noted.

SMILES | growth
COc1ccc(CN2CCc3c(Sc4ccccc4)nc(N)nc3C2=O)c(OC)c1 | 82.2%
CCCCN(CCCC)C(=O)CC | 122%
O=C1Nc2ccc3c(c2/C1=C\c1cc2c(cc1Br)OCO2)OCO3 | 2.7% (active)
COc1ccc2c(c1)[nH]c(=O)c1c3cc(OC)ccc3cn21 | 42.4%
COc1ccc(Nc2nc(N)nc3c2CCN(Cc2ccc(OC)cc2OC)C3=O)cc1 | 90.5%
Cn1ccc(=O)c(S(N)(=O)=O)c1 | 126%
Cc1cc(N/N=C/c2nc(-c3ccccc3)oc2C)c2cc(Br)ccc2n1 | 78.3%
Cc1nn(-c2ccc([N+](=O)[O-])cc2)c2ncnc(NCCc3ccccc3)c12 | 101%
CCN(CC)CCC(CNc1ccnc2cc(Cl)ccc12)c1ccc(Cl)cc1 (stereo not given) | -12.9% (active)
OC(c1cc2cc(Br)ccc2c2cc(Br)ccc12)C1CCCCN1 (stereo not given) | -55.4% (active)
C=C1CCC2C3(C)COC(c4c(OC)cccc4OC)OC3CCC2(C)C1C/C=C1/C(=O)OCC1O (stereo not given) | 71.6%
COC(=O)c1cc2cc(-c3ccc(OC)cc3)cnc2[nH]1 | 1.35% (active)
Cc1ccc(S(=O)(=O)n2cc(C(=O)C(=O)N3CCOCC3)c3ccccc32)cc1 | 97.9%
O=C1c2ccccc2-c2ccccc2C1(Cl)Cl | 94.5%
COc1ccc(-c2cn(-c3cccc(C(=O)/C=C/c4cc(OC)c(OC)c(OC)c4)c3)c(=O)[nH]2)cc1OC | 82.7%
O=C(N/N=C/C=C\c1ccccc1)C(=O)N/N=C/C=C/c1ccccc1 | 111%
CN1CCN(Cc2ccc(NC(=O)c3cncc(C#Cc4cnc(N)c5ccncc45)c3)cc2C(F)(F)F)CC1 | -12.1% (active)
COc1cc(/C=C/C(=O)c2cccc(-n3cc(-c4cc(OC)c(OC)c(OC)c4)[nH]c3=O)c2)cc(OC)c1OC | 49.6%
O=c1[nH]c2ccc(Br)cc2c2c1C(c1ccc(Cl)cc1)c1c(ncn3nc(-c4ccco4)nc13)O2 (stereo not given) | 59.8%
Cc1nc2ncccc2nc1Nc1ccc(S(=O)(=O)Nc2cncs2)cc1 | 86.2%
Cc1cc(N/N=C/c2nc(-c3ccccc3)oc2C)c2cc(Cl)ccc2n1 | 76.4%
Cc1nc2ncccc2nc1Nc1ccc(S(=O)(=O)Nc2ccccn2)cc1 | 89.1%
NC(=S)N/N=C1\CCCC(C(F)(F)F)C1 (stereo not given) | 108%
Oc1ccc2cc(Br)ccc2c1-c1c(O)ccc2cc(Br)ccc12 | 64.7%
O=C(CN1CCN(c2cc3c(cc2F)c(=O)c(C(=O)N/N=C/c2ccccc2O)cn3C2CC2)CC1)N/N=C\c1ccccc1O | 34.5%
